Experimental data taken from the supplement of paper PMC8007513.
Structures can show the parent of a compound that is named as a salt. ± gives the standard error. The campaign covered roughly 1,300 compounds. About 130 (10%) showed an effect of 50% or more. For the sample, strong results were picked, then their nearest neighbours and some compounds at random.

Test system: Trichoderma virens ATCC 9645
Assay: growth yield (OD600) with compound + IPBC relative to untreated control; higher = less growth inhibition
Settings: compound concentration: 100 uM, IPBC concentration: 200 ng/ml
How it was run: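 Trichoderma virens ATCC 9645 spores from 7-day potato dextrose agar plates were suspended in potato dextrose broth at 15,000 spores ml^−1. Aliquots of 100 μl with library compounds at 100 μM final, with or without a co-applied biocide at 200 ng ml^−1, were grown in 96-well plates at 30 °C. OD600 was read at 40 h and 72 h on a BioTek EL800. Growth is expressed relative to the control without either agent, as means of duplicate screens.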

| SMILES | growth yield (40 h) | growth yield (72 h) |
| --- | --- | --- |
| Fc1ccc(C(OCCN2CCN(CCCc3ccccc3)CC2)c2ccc(F)cc2)cc1 + CCCCNC(=O)OCC#CI [3-iodo-2-propynyl butylcarbamate (IPBC)] | 13.3 ± 4.8% | 65.3 ± 6.4% |
| Cc1noc(NS(=O)(=O)c2ccc(N)cc2)c1C [Sulfisoxazole] + CCCCNC(=O)OCC#CI [3-iodo-2-propynyl butylcarbamate (IPBC)] | 77.7 ± 2.7% | 91.1 ± 1.4% |
| C[C@]12CC[C@H]3[C@@H](CCC4=CC(=O)CC[C@@H]43)[C@@H]1CC[C@@H]2O [Nandrolone] + CCCCNC(=O)OCC#CI [3-iodo-2-propynyl butylcarbamate (IPBC)] | 61.2 ± 3.3% | 83.7 ± 4.8% |
| COc1ccc(C(=O)CC(=O)c2ccc(C(C)(C)C)cc2)cc1 [Avobenzone] + CCCCNC(=O)OCC#CI [3-iodo-2-propynyl butylcarbamate (IPBC)] | 67.83 ± 0.16% | 71.84 ± 0.1% |
| CN1CCC(=C2c3ccccc3CCc3cccnc32)CC1 [Azatadine maleate] + CCCCNC(=O)OCC#CI [3-iodo-2-propynyl butylcarbamate (IPBC)] | 99.6 ± 2.4% | 97.43 ± 0.94% |
| CC(=O)S[C@@H]1CC2=CC(=O)CC[C@]2(C)[C@H]2CC[C@@]3(C)[C@@H](CC[C@@]34CCC(=O)O4)[C@H]12 [Spironolactone] + CCCCNC(=O)OCC#CI [3-iodo-2-propynyl butylcarbamate (IPBC)] | 85.3 ± 9.1% | 91.1 ± 7% |
| C[C@H](Cc1cc2c(c(C(N)=O)c1)N(CCCO)CC2)NCCOc1ccccc1OCC(F)(F)F [Silodosin] + CCCCNC(=O)OCC#CI [3-iodo-2-propynyl butylcarbamate (IPBC)] | 87 ± 1.3% | 92.6 ± 0.94% |
| CC(=O)NS(=O)(=O)c1ccc(N)cc1 [Sulfacetamide sodic hydrate] + CCCCNC(=O)OCC#CI [3-iodo-2-propynyl butylcarbamate (IPBC)] | 91.5 ± 1.3% | 93.7 ± 0.94% |
| Nc1nc(=O)n([C@@H]2CS[C@H](CO)O2)cc1F [(-)-Emtricitabine] + CCCCNC(=O)OCC#CI [3-iodo-2-propynyl butylcarbamate (IPBC)] | 81.33 ± 0.64% | 87.5 ± 1.1% |
| CCCCC1(COC(=O)CCC(=O)O)C(=O)N(c2ccccc2)N(c2ccccc2)C1=O [Suxibuzone] + CCCCNC(=O)OCC#CI [3-iodo-2-propynyl butylcarbamate (IPBC)] | 89.4 ± 2.7% | 92.71 ± 0.84% |
| CCOc1ccc2nc(S(N)(=O)=O)sc2c1 [Ethoxzolamide] + CCCCNC(=O)OCC#CI [3-iodo-2-propynyl butylcarbamate (IPBC)] | 90.2% | 92.2 ± 3.9% |
| C=C(C)[C@@H]1[C@H]2OC(=O)[C@@H]1[C@]1(O)C[C@H]3O[C@]34C(=O)O[C@H]2[C@]14C [Picrotoxinin] + CCCCNC(=O)OCC#CI [3-iodo-2-propynyl butylcarbamate (IPBC)] | 96.3 ± 11% | 97.1 ± 8.2% |
| CCCCC[C@H](O)/C=C/[C@@H]1[C@@H](C/C=C\CCCC(=O)O)[C@@H](O)C[C@H]1O [Dinoprost trometamol] + CCCCNC(=O)OCC#CI [3-iodo-2-propynyl butylcarbamate (IPBC)] | 83.1 ± 1.1% | 94.08 ± 0.52% |
| CCOC(=O)N1CCC(=C2c3ccc(Cl)cc3CCc3cccnc32)CC1 [Loratadine] + CCCCNC(=O)OCC#CI [3-iodo-2-propynyl butylcarbamate (IPBC)] | 17.3 ± 4% | 58.7 ± 2.5% |
| C[N+]1(C)CCOC(O)(c2ccc(-c3ccc(C4(O)C[N+](C)(C)CCO4)cc3)cc2)C1 (configuration not stated) [Hemicholinium bromide] + CCCCNC(=O)OCC#CI [3-iodo-2-propynyl butylcarbamate (IPBC)] | 19.1 ± 0.64% | 69.4 ± 1.5% |
| Clc1ccc(C(OCCN2CCCCC2)c2ccccc2)cc1 (configuration not stated) [Cloperastine hydrochloride] + CCCCNC(=O)OCC#CI [3-iodo-2-propynyl butylcarbamate (IPBC)] | 78.6 ± 0.79% | 95.1 ± 2% |
| Cc1cccc(C)c1NC(=O)C1CCCCN1C (configuration not stated) [Mepivacaine hydrochloride] + CCCCNC(=O)OCC#CI [3-iodo-2-propynyl butylcarbamate (IPBC)] | 91.3 ± 3.3% | 96.3 ± 4% |
| O=C(O)c1cc(-c2ccc(F)cc2F)ccc1O [Diflunisal] + CCCCNC(=O)OCC#CI [3-iodo-2-propynyl butylcarbamate (IPBC)] | 57.8 ± 1.6% | 80.65 ± 0.32% |
| Nc1ccc(C(=O)O)c(O)c1 [4-aminosalicylic acid] + CCCCNC(=O)OCC#CI [3-iodo-2-propynyl butylcarbamate (IPBC)] | 87.36 ± 0.32% | 94.18 ± 0.42% |
| CC(=O)Oc1ccccc1C(=O)O [Acetylsalicylic acid] + CCCCNC(=O)OCC#CI [3-iodo-2-propynyl butylcarbamate (IPBC)] | 107 ± 4.9% | 104 ± 5.5% |
| O=c1[nH]c2ccccc2n1C1CCN(CCCC(c2ccc(F)cc2)c2ccc(F)cc2)CC1 [Pimozide] + CCCCNC(=O)OCC#CI [3-iodo-2-propynyl butylcarbamate (IPBC)] | 111 ± 8.3% | 136 ± 2.7% |

| SMILES | growth yield (40 h) | growth yield (72 h) |
| --- | --- | --- |
| Nc1nc2ccc(OC(F)(F)F)cc2s1 [Riluzole hydrochloride] + CCCCNC(=O)OCC#CI [3-iodo-2-propynyl butylcarbamate (IPBC)] | 27.3 ± 2.2% | 49.3 ± 1.9% |
| CN(C)[C@@H]1C(O)=C(C(N)=O)C(=O)[C@@]2(O)C(O)=C3C(=O)c4c(O)ccc(Cl)c4[C@@](C)(O)[C@H]3C[C@@H]12 [Chlortetracycline hydrochloride] + CCCCNC(=O)OCC#CI [3-iodo-2-propynyl butylcarbamate (IPBC)] | 77.2 ± 0.64% | 84.3 ± 2.1% |
| CC(=O)[C@@]1(O)CC[C@H]2[C@@H]3C[C@H](C)C4=CC(=O)C=C[C@]4(C)[C@@]3(F)[C@@H](O)C[C@@]21C [Fluorometholone] + CCCCNC(=O)OCC#CI [3-iodo-2-propynyl butylcarbamate (IPBC)] | 91.3 ± 9.1% | 88.7 ± 5% |
| C=C1CC[C@@]2(O)[C@H]3Cc4ccc(O)c5c4[C@@]2(CCN3CC2CC2)[C@H]1O5 [Nalmefene hydrochloride] + CCCCNC(=O)OCC#CI [3-iodo-2-propynyl butylcarbamate (IPBC)] | 104 ± 15% | 103 ± 8.3% |
| COc1cc(NS(=O)(=O)c2ccc(N)cc2)nc(OC)n1 [Sulfadimethoxine] + CCCCNC(=O)OCC#CI [3-iodo-2-propynyl butylcarbamate (IPBC)] | 116.3 ± 0.95% | 114 ± 1.6% |
| CC[C@]12CCCN3CCc4c(n(c5ccccc45)[C@@](O)(C(=O)OC)C1)[C@@H]32 [Vincamine] + CCCCNC(=O)OCC#CI [3-iodo-2-propynyl butylcarbamate (IPBC)] | 86.2 ± 1.4% | 91 ± 1.7% |
| C[C@H](CS)C(=O)N1CCC[C@H]1C(=O)O [Captopril] + CCCCNC(=O)OCC#CI [3-iodo-2-propynyl butylcarbamate (IPBC)] | 90.1 ± 1.1% | 90.1 ± 1.1% |
| CN(C)CCc1c[nH]c2ccc(C[C@H]3COC(=O)N3)cc12 [Zolmitriptan] + CCCCNC(=O)OCC#CI [3-iodo-2-propynyl butylcarbamate (IPBC)] | 93.2 ± 4% | 96.3 ± 4% |
| CN1C(C(=O)Nc2ccccn2)=C(O)c2sccc2S1(=O)=O [Tenoxicam] + CCCCNC(=O)OCC#CI [3-iodo-2-propynyl butylcarbamate (IPBC)] | 83.1 ± 2.1% | 94.08 ± 0.1% |
| COc1ccc(C(=O)c2ccccc2)c(O)c1 [Oxybenzone] + CCCCNC(=O)OCC#CI [3-iodo-2-propynyl butylcarbamate (IPBC)] | 45.3 ± 4.9% | 71.1 ± 6.1% |
| Clc1ccc2c(c1)CCc1cccnc1C2=C1CCNCC1 [Desloratadine] + CCCCNC(=O)OCC#CI [3-iodo-2-propynyl butylcarbamate (IPBC)] | 56.2 ± 0.64% | 89.7 ± 1.4% |
| Cc1cc(C)nc(NS(=O)(=O)c2ccc(N)cc2)n1 [Sulfamethazine sodium salt] + CCCCNC(=O)OCC#CI [3-iodo-2-propynyl butylcarbamate (IPBC)] | 100 ± 14% | 98.5 ± 9.1% |
| C1CCC(C(CC2CCCCN2)C2CCCCC2)CC1 (configuration not stated) [Perhexiline maleate] + CCCCNC(=O)OCC#CI [3-iodo-2-propynyl butylcarbamate (IPBC)] | 40.981 ± 7.1e-15% | 85.27 ± 0.32% |
| CC1CS(=O)(=O)CCN1/N=C/c1ccc([N+](=O)[O-])o1 (configuration not stated) [Nifurtimox] + CCCCNC(=O)OCC#CI [3-iodo-2-propynyl butylcarbamate (IPBC)] | 91.5 ± 12% | 91.9 ± 6.9% |
| COc1cccc(OC)c1C(=O)N[C@@H]1C(=O)N2[C@@H]1SC(C)(C)[C@@H]2C(=O)O [Methicillin sodium] + CCCCNC(=O)OCC#CI [3-iodo-2-propynyl butylcarbamate (IPBC)] | 89.3% | 90.7 ± 2% |
| CC[N+](C)(CC)CCOC(=O)C1c2ccccc2Oc2ccccc21 [Methantheline bromide] + CCCCNC(=O)OCC#CI [3-iodo-2-propynyl butylcarbamate (IPBC)] | 82 ± 1.9% | 88.5 ± 2.1% |
| Cc1cc(NS(=O)(=O)c2ccc(N)cc2)no1 [Sulfamethoxazole] + CCCCNC(=O)OCC#CI [3-iodo-2-propynyl butylcarbamate (IPBC)] | 45.6 ± 1.1% | 80 ± 1.6% |
| COc1ccccc1O [Guaiacol] + CCCCNC(=O)OCC#CI [3-iodo-2-propynyl butylcarbamate (IPBC)] | 94.7 ± 1.6% | 98 ± 1.5% |
| COc1ccc(C(=O)c2ccccc2O)c(O)c1 [Dioxybenzone] + CCCCNC(=O)OCC#CI [3-iodo-2-propynyl butylcarbamate (IPBC)] | 23.67 ± 0.16% | 48.35 ± 0.1% |
| CC(N)C12CC3CC(CC(C3)C1)C2 (configuration not stated) [Rimantadine Hydrochloride] + CCCCNC(=O)OCC#CI [3-iodo-2-propynyl butylcarbamate (IPBC)] | 82.76 ± 0.16% | 89.04 ± 0.1% |
